In the supplement of paper PMC4466140:

Key:
Assay in all cases: SPOT peptide array binding signal intensity (averaged, normalized) (arbitrary units (background-subtracted, floor 0; scale differs between SH3 domains)); higher = stronger binding of the SH3 domain to the peptide
SpBzz1-D2 = biological target: SpBzz1-D2
Method: (§1)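 GST-tagged SH3 domains from S. cerevisiae (Sc), A. gossypii (Ag), C. albicans (Ca) and S. pombe (Sp) were incubated at 10 ug/ml overnight at 4 C on cellulose SPOT membranes carrying 292 synthetic 15-mer peptides mined from the S. cerevisiae proteome (cysteines replaced by serines). Binding was detected with anti-GST antibody, HRP secondary and chemiluminescence, quantified with Genespotter, and reported as normalized spot intensities averaged over biological replicates.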

SpCyk3 = biological target: SpCyk3
Method: as §1

SpHof1 = biological target: SpHof1
Method: as §1

SpHof1-2 = biological target: SpHof1-2
Method: as §1

SpHof1-3 = biological target: SpHof1-3
Method: as §1

SpHse1 = biological target: SpHse1
Method: as §1

SpLsb1 = biological target: SpLsb1
Method: as §1

SpLsb4 = biological target: SpLsb4
Method: as §1

SpMyo1 = biological target: SpMyo1
Method: as §1

SpNbp2 = biological target: SpNbp2
Method: as §1

SpPex13 = biological target: SpPex13
Method: as §1

SpRvs167 = biological target: SpRvs167
Method: as §1

SpSla1-D1-D2 = biological target: SpSla1-D1-D2
Method: as §1

SpSla1-D3 = biological target: SpSla1-D3
Method: as §1

AgAbp1 = biological target: AgAbp1
Method: as §1

AgBbc1 = biological target: AgBbc1
Method: as §1

AgBem1-D1 = biological target: AgBem1-D1
Method: as §1

AgBzz1-D1 = biological target: AgBzz1-D1
Method: as §1

AgBzz1-D2 = biological target: AgBzz1-D2
Method: as §1

AgCyk3 = biological target: AgCyk3
Method: as §1

AgFus1 = biological target: AgFus1
Method: as §1

AgHof1 = biological target: AgHof1
Method: as §1

AgHse1 = biological target: AgHse1
Method: as §1

AgLsb1 = biological target: AgLsb1
Method: as §1

AgLsb4 = biological target: AgLsb4
Method: as §1

AgMyo5 = biological target: AgMyo5
Method: as §1

AgNbp2 = biological target: AgNbp2
Method: as §1

AgRvs167 = biological target: AgRvs167
Method: as §1

AgSho1 = biological target: AgSho1
Method: as §1

AgSla1-D1-D2 = biological target: AgSla1-D1-D2
Method: as §1

AgSla1-D3 = biological target: AgSla1-D3
Method: as §1

CaAbp1-D1 = biological target: CaAbp1-D1
Method: as §1

CaAbp1-D2 = biological target: CaAbp1-D2
Method: as §1

CaBbc1 = biological target: CaBbc1
Method: as §1

CaBem1-D1 = biological target: CaBem1-D1
Method: as §1

CaBzz1-D1 = biological target: CaBzz1-D1
Method: as §1

CaBzz1-D2 = biological target: CaBzz1-D2
Method: as §1

CaCyk3 = biological target: CaCyk3
Method: as §1

CaFus1 = biological target: CaFus1
Method: as §1

CaHof1 = biological target: CaHof1
Method: as §1

CaHse1 = biological target: CaHse1
Method: as §1

CaLsb1 = biological target: CaLsb1
Method: as §1

CaLsb4 = biological target: CaLsb4
Method: as §1

CaMyo5 = biological target: CaMyo5
Method: as §1

CaNbp2 = biological target: CaNbp2
Method: as §1

CaRvs167 = biological target: CaRvs167
Method: as §1

CaRvs167-3 = biological target: CaRvs167-3
Method: as §1

CaSho1 = biological target: CaSho1
Method: as §1

CaSla1-D1-D2 = biological target: CaSla1-D1-D2
Method: as §1

CaSla1-D3 = biological target: CaSla1-D3
Method: as §1

ScAbp1 = biological target: ScAbp1
Method: as §1

ScBbc1 = biological target: ScBbc1
Method: as §1

ScBem1-D1 = biological target: ScBem1-D1
Method: as §1

ScBzz1-D1 = biological target: ScBzz1-D1
Method: as §1

ScBzz1-D2 = biological target: ScBzz1-D2
Method: as §1

ScCyk3 = biological target: ScCyk3
Method: as §1

ScFus1 = biological target: ScFus1
Method: as §1

ScHof1 = biological target: ScHof1
Method: as §1

ScHse1 = biological target: ScHse1
Method: as §1

ScLsb1 = biological target: ScLsb1
Method: as §1

ScLsb2 = biological target: ScLsb2
Method: as §1

ScLsb3 = biological target: ScLsb3
Method: as §1

ScLsb4 = biological target: ScLsb4
Method: as §1

ScMyo3 = biological target: ScMyo3
Method: as §1

ScMyo5 = biological target: ScMyo5
Method: as §1

ScNbp2 = biological target: ScNbp2
Method: as §1

ScPex13 = biological target: ScPex13
Method: as §1

ScRvs167 = biological target: ScRvs167
Method: as §1

ScSho1 = biological target: ScSho1
Method: as §1

ScSla1-D1-D2 = biological target: ScSla1-D1-D2
Method: as §1

ScSla1-D3 = biological target: ScSla1-D3
Method: as §1

SpAbp1-D1 = biological target: SpAbp1-D1
Method: as §1

SpBbc1 = biological target: SpBbc1
Method: as §1

SpBzz1-D1 = biological target: SpBzz1-D1
Method: as §1

B1: unnamed (peptide)
chain: RRTRLRPPTPLSQLL
SpBzz1-D2
  SPOT peptide array binding signal intensity: ≤ 0
SpCyk3
  SPOT peptide array binding signal intensity: 4
SpHof1
  SPOT peptide array binding signal intensity: 406
SpHof1-2
  SPOT peptide array binding signal intensity: 61.6
SpHof1-3
  SPOT peptide array binding signal intensity: 610
SpHse1
  SPOT peptide array binding signal intensity: 460
SpLsb1
  SPOT peptide array binding signal intensity: 87.8
SpLsb4
  SPOT peptide array binding signal intensity: 615
SpMyo1
  SPOT peptide array binding signal intensity: 12.1
SpNbp2
  SPOT peptide array binding signal intensity: 184
SpPex13
  SPOT peptide array binding signal intensity: 12.8
SpRvs167
  SPOT peptide array binding signal intensity: 24.8
SpSla1-D1-D2
  SPOT peptide array binding signal intensity: 53
SpSla1-D3
  SPOT peptide array binding signal intensity: 8

B2: unnamed (peptide)
chain: NHSRSLFSLPGNQQS
AgAbp1
  SPOT peptide array binding signal intensity: 31
AgBbc1
  SPOT peptide array binding signal intensity: 21.5
AgBem1-D1
  SPOT peptide array binding signal intensity: 96.5
AgBzz1-D1
  SPOT peptide array binding signal intensity: 38
AgBzz1-D2
  SPOT peptide array binding signal intensity: 20.5
AgCyk3
  SPOT peptide array binding signal intensity: 1
AgFus1
  SPOT peptide array binding signal intensity: 786
AgHof1
  SPOT peptide array binding signal intensity: 58.8
AgHse1
  SPOT peptide array binding signal intensity: 2350
AgLsb1
  SPOT peptide array binding signal intensity: 246
AgLsb4
  SPOT peptide array binding signal intensity: 45
AgMyo5
  SPOT peptide array binding signal intensity: 44.5
AgNbp2
  SPOT peptide array binding signal intensity: 44
AgRvs167
  SPOT peptide array binding signal intensity: 14
AgSho1
  SPOT peptide array binding signal intensity: 64
AgSla1-D1-D2
  SPOT peptide array binding signal intensity: 58.5
AgSla1-D3
  SPOT peptide array binding signal intensity: 13.5
CaAbp1-D1
  SPOT peptide array binding signal intensity: 266
CaAbp1-D2
  SPOT peptide array binding signal intensity: 430
CaBbc1
  SPOT peptide array binding signal intensity: 111
CaBem1-D1
  SPOT peptide array binding signal intensity: 27
CaBzz1-D1
  SPOT peptide array binding signal intensity: 5.5
CaBzz1-D2
  SPOT peptide array binding signal intensity: 31
CaCyk3
  SPOT peptide array binding signal intensity: 1.5
CaFus1
  SPOT peptide array binding signal intensity: 1930
CaHof1
  SPOT peptide array binding signal intensity: 0.25
CaHse1
  SPOT peptide array binding signal intensity: 296
CaLsb1
  SPOT peptide array binding signal intensity: 2
CaLsb4
  SPOT peptide array binding signal intensity: ≤ 0
CaMyo5
  SPOT peptide array binding signal intensity: 85.2
CaNbp2
  SPOT peptide array binding signal intensity: 358
CaRvs167
  SPOT peptide array binding signal intensity: 54.7
CaRvs167-3
  SPOT peptide array binding signal intensity: 70.5
CaSho1
  SPOT peptide array binding signal intensity: 838
CaSla1-D1-D2
  SPOT peptide array binding signal intensity: 25.5
CaSla1-D3
  SPOT peptide array binding signal intensity: 23.8
ScAbp1
  SPOT peptide array binding signal intensity: 48
ScBbc1
  SPOT peptide array binding signal intensity: 0.75
ScBem1-D1
  SPOT peptide array binding signal intensity: 6.5
ScBzz1-D1
  SPOT peptide array binding signal intensity: 10
ScBzz1-D2
  SPOT peptide array binding signal intensity: 10.5
ScCyk3
  SPOT peptide array binding signal intensity: 29.5
ScFus1
  SPOT peptide array binding signal intensity: 595
ScHof1
  SPOT peptide array binding signal intensity: 3.5
ScHse1
  SPOT peptide array binding signal intensity: 2940
ScLsb1
  SPOT peptide array binding signal intensity: 2.75
ScLsb2
  SPOT peptide array binding signal intensity: 7
ScLsb3
  SPOT peptide array binding signal intensity: 4
ScLsb4
  SPOT peptide array binding signal intensity: ≤ 0
ScMyo3
  SPOT peptide array binding signal intensity: 29.5
ScMyo5
  SPOT peptide array binding signal intensity: 67.2
ScNbp2
  SPOT peptide array binding signal intensity: 104
ScPex13
  SPOT peptide array binding signal intensity: ≤ 0
ScRvs167
  SPOT peptide array binding signal intensity: 17
ScSho1
  SPOT peptide array binding signal intensity: 1120
ScSla1-D1-D2
  SPOT peptide array binding signal intensity: 90.5
ScSla1-D3
  SPOT peptide array binding signal intensity: 2.25
SpAbp1-D1
  SPOT peptide array binding signal intensity: 196
SpBbc1
  SPOT peptide array binding signal intensity: 5.5
SpBzz1-D1
  SPOT peptide array binding signal intensity: 28
SpBzz1-D2
  SPOT peptide array binding signal intensity: 2.5
SpCyk3
  SPOT peptide array binding signal intensity: ≤ 0
SpHof1
  SPOT peptide array binding signal intensity: 176
SpHof1-2
  SPOT peptide array binding signal intensity: 10.8
SpHof1-3
  SPOT peptide array binding signal intensity: 992
SpHse1
  SPOT peptide array binding signal intensity: 1960
SpLsb1
  SPOT peptide array binding signal intensity: 27.5
SpLsb4
  SPOT peptide array binding signal intensity: 20
SpMyo1
  SPOT peptide array binding signal intensity: 72.5
SpNbp2
  SPOT peptide array binding signal intensity: 125
SpPex13
  SPOT peptide array binding signal intensity: 7
SpRvs167
  SPOT peptide array binding signal intensity: 75
SpSla1-D1-D2
  SPOT peptide array binding signal intensity: 3
SpSla1-D3
  SPOT peptide array binding signal intensity: 13.5
